From PubChem
CF NFkB block: cystic fibrosis NF-kB activation inhibition. KKLEB NF-kB-GFP reporter, PAF-induced, GFP fluorescence overnight. inhibition, % at 5 µM. 360,000 compounds, 0.86% hits. AID 588850;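 active means at least 50% inhibition at 5 µM, scaled per plate between neutral and stimulator controls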;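 further: PAF is a Pseudomonas aeruginosa culture filtrate used as stimulus; plate controls were PAF-stimulated DMSO wells for no effect and unstimulated DMSO wells for full effect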
TWEAK Fn14 block: inhibitors of TWEAK-Fn14 interaction signaling | AID 1159606 | inhibition, % at 10 µM | TWEAK-stimulated Fn14 reporter cells, luciferase luminescence, 8 h | 360,000 compounds, 2% hits; in the data active means inhibition above about 50%
HIF-2a inh: inhibitors of HIF-2a | 360,000 compounds, 0.72% hits | 786-0 RCC cells HIF-2a reporter, luciferase luminescence, overnight | AID 624352 | inhibition, % at 18.8 µM;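 active means inhibition of the luminescence signal of 40% or more relative to plate controls, in a single-dose primary screen at 18.75 µM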
KKLEB cytotox: CF airway cell cytotoxicity counter-screen; KKLEB CF airway cells viability, ATPlite luminescence, overnight; stronger effect = lower value; cells stimulated with P. aeruginosa culture filtrate; activity change (cytotoxicity), % at 5 µM; 360,000 compounds, 0.36% hits; AID 602141;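 active means corrected activity change at or below -50% at 5 µM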
Peg3 prom inh: inhibitors of Peg3 promoter. HeLa PEG-Prom luciferase reporter, luminescence, overnight. 360,000 compounds, 1.7% hits. inhibition, % at 20 µM;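 active means inhibition of at least 50% at 20 µM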
TROY signal inh: inhibitors of TROY-dependent NF-kB signaling. Q293 LMP1-TROYcd NF-kB luciferase reporter, 4 h. inhibition, % at 10 µM. 360,000 compounds, 0.98% hits;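 active means compounds whose plate-normalised and pattern-corrected inhibition of the luciferase reporter signal at the single screening dose is 50% or more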
CF NFkB inh conf: CF NF-kB inhibition confirmation, single concentration; shares compounds with CF NFkB block; KKLEB CF airway cells, PAF-induced NF-kB-GFP fluorescence, overnight; inhibition, % at 5 µM; 1,300 compounds, 64% hits; AID 602472; in the data active means inhibition above about 40%;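 further: stimulus PAF is a Pseudomonas aeruginosa filtrate and not platelet activating factor; plate controls were DMSO wells with stimulus for no effect and unstimulated DMSO wells for full effect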
* marks the source's active call; other numbers are inactive results; / = not tested or not shown. Compounds with a hit are over-represented: about 4% of the library has one in this group of screens.

SMILES | CF NFkB block | TWEAK Fn14 block | HIF-2a inh | KKLEB cytotox | Peg3 prom inh | TROY signal inh | CF NFkB inh conf
O=C(c1cc(COc2c(F)cccc2F)on1)N1CCC(c2ccccc2Cl)C1 (stereo not given) | 3 | -28 | -151 | -15 | -152 | -30 | /
CCN(CC)CCNC(=O)c1ccc(NC(=O)C2CCN(c3ncnc4sc(C)c(C)c34)CC2)cc1 | 55* | 4 | 28 | -18 | 80* | 25 | 56*
CC1(C)O[C@@H]2C[C@H]3[C@@H]4CCC5=CC(=O)C=C[C@]5(C)[C@@]4(F)[C@@H](O)C[C@]3(C)[C@]2(C(=O)CO)O1 | 67* | 2 | 21 | 37 | 12 | 20 | 30
CCCCCCCSc1ncnc2[nH]ncc12 | 24 | -32 | -160 | 5 | -132 | -13 | /
CC(C)CC1NC(=S)N(Cc2ccccc2)C1=O (stereo not given) | 58* | -3 | -11 | -17 | 99* | 2 | 10
COc1ccc(NC(=O)CN2C(=O)C(C)Oc3ccccc32)cc1OC (stereo not given) | -2 | 10 | 17 | 9 | 11 | -2 | /
O=C(Nc1ccc(Nc2ccccc2)cc1)c1ccc(Cl)c([N+](=O)[O-])c1 | -17 | -8 | 2 | 10 | -27 | 22 | /
O=C(CNC(c1ccccc1)c1ccccc1)Nc1ccccc1Br | 0 | 12 | 12 | 7 | 14 | 21 | /
Cc1cccc(N=c2oc3cc(O)ccc3cc2C(N)=O)c1 | 68* | 10 | -116 | -15 | -179 | 10 | 72*
O=c1[nH]c(C2CCN(S(=O)(=O)c3ccc4c(c3)OCCO4)CC2)nc2c1nnn2Cc1c(F)cccc1Cl | 68* | 55* | 22 | 0 | 56* | 24 | 82*
COc1ccc(C(=O)NCCOc2ccccc2Cl)c(OC)c1OC | -3 | -16 | -233 | 6 | -289 | -37 | /
CC1(C)Cc2c(sc(NC(=O)c3ccc4c(c3)OCCO4)c2C(N)=O)C(C)(C)N1 | 8 | 6 | 17 | 3 | 18 | 8 | /
Cc1ccc(-c2cc(C(=O)N/N=C/c3c(C)nn(-c4ccccc4)c3C)[nH]n2)cc1 | 50* | 40 | 3 | -32 | -4 | 14 | 84*
ON=C1c2ccccc2-c2ccccc21 | 62* | 14 | -12 | 4 | -77 | 3 | 53*
O=C(NCCc1c[nH]c2ccccc12)C(=O)NCC(c1ccco1)N1CCN(c2ccc(F)cc2)CC1 (stereo not given) | 51* | -1 | 21 | -48 | 26 | 1 | -17
FC(F)(F)c1ccccc1NC(=S)Nn1cnnc1 | 22 | 8 | 4 | 14 | 8 | 5 | /
Cc1ccc(C)c(OCCC(=O)OCC(=O)NC(=O)NC2CCCC2)c1 | 3 | 12 | 1 | 3 | 6 | -11 | /
CCN1CCN(Cc2ccc(NC(=O)c3ccc(C)c(NC(=O)c4ccc5n[nH]nc5c4)c3)cc2C(F)(F)F)CC1 | 55* | -2 | 15 | -11 | -10 | -1 | 69*
COc1cccc(OC)c1C(=O)Nc1nc(-c2ccccc2)cs1 | -2 | 6 | -12 | 0 | -9 | 20 | /
OC[C@H]1O[C@@H](O[C@@H]2[C@@H](CO)O[C@@](O)(CO)[C@H]2O)[C@H](O)[C@@H](O)[C@H]1O | -11 | 7 | 0 | -17 | 4 | -2 | /
C[C@H](CO)N1C[C@H](C)[C@@H](CN(C)S(=O)(=O)c2cn(C)cn2)Oc2ccc(NC(=O)NC3CCCCC3)cc2C1=O | -6 | -8 | 9 | 9 | -6 | -15 | /
COCCc1nc2ccc(C(=O)NCc3cccc(-n4cccn4)c3)cc2o1 | -1 | 0 | -18 | 1 | -3 | -5 | /
N=c1c(C(=O)NC2CCCCC2)cc2c(=O)n3ccccc3nc2n1Cc1ccc(F)cc1 | 6 | -24 | 3 | -5 | -5 | -25 | /
C[C@@H]1CN([C@H](C)CO)C(=O)c2cc(NC(=O)Nc3ccc(C(F)(F)F)cc3)ccc2O[C@H]1CN(C)S(=O)(=O)c1cccs1 | 57* | 42 | 33 | 1 | 28 | 33 | 81*
Cc1nc([N+](=O)[O-])c(Sc2nc3ccccc3n2C)n1Cc1ccccc1 | 65* | 34 | 14 | -34 | 35 | 2 | 56*
SMILES | CF NFkB block | TWEAK Fn14 block | HIF-2a inh | KKLEB cytotox | Peg3 prom inh | TROY signal inh | CF NFkB inh conf
Cc1ccc(C(=O)N2CC=C(c3ccccc3)CC2)s1 | -38 | -32 | -160 | 13 | -109 | -56 | /
O=C(Nc1cc(-c2nc3ncccc3o2)ccc1Cl)c1ccc([N+](=O)[O-])o1 | 80* | 22 | -46 | -23 | 88* | 19 | -182
Cc1cccn2c(CNCC3(c4ccccc4)CCCC3)c(C(=O)N3CCOCC3)nc12 | 59* | 18 | 13 | -28 | 47 | 11 | 6
Cc1ccc(-n2sc3cc(F)ccc3c2=O)c(C)c1 | 27 | -3 | -32 | 6 | 28 | -8 | /
CS(=O)(=O)n1nc(OC(=O)c2cccc3ccccc23)cc1N | 66* | 56* | 10 | -34 | -32 | 40 | 17
COc1cccc(CN2CCN(CCCc3ccccc3)C(CCO)C2)c1O (stereo not given) | 4 | 6 | 7 | 1 | 7 | 6 | /
COC1(OC)N=C(N)C2(C#N)C(c3ccc(F)cc3)C12C#N (stereo not given) | -1 | -10 | 12 | 10 | 3 | 15 | /
Cc1ccc2oc(=O)c3cnn(CC(=O)Nc4cc(-c5cccc(F)c5)no4)c3c2c1 | 53* | 17 | -1 | -42 | 20 | 1 | 16
COc1ccc(C2(c3ccc(OC)cc3)NC(=O)N(CC(=O)Nc3ccccc3C(F)(F)F)C2=O)cc1 | -1 | 4 | 14 | 6 | 7 | -7 | /
Cc1ccc(NC(=O)Nc2cccc([N+](=O)[O-])c2)cc1F | 65* | 79* | -241 | -48 | -183 | 45 | 52*
Cc1cc(C)cc(Nc2nc3c(S(=O)(=O)c4ccccc4)nnn3c3ccccc23)c1 | -3 | -21 | 15 | 2 | -1 | 7 | /
CC(=O)OCC(=O)C1(O)CCC2C3CC(C)C4=CC(=O)C=CC4(C)C3C(O)CC21C (stereo not given) | 65* | 4 | 18 | 45 | -18 | 18 | 4
c1ccc2c(-c3cncc4ccccc34)cncc2c1 | 76* | 54* | 35 | -32 | 20 | 34 | 43*
O=C(Cc1ccc(Br)cc1)Nc1ccc2[nH]ncc2c1 | 53* | 1 | 17 | -45 | 5 | 9 | 15
CCCOc1c(Br)cc(C(=O)OCc2cc(=O)n3ccsc3n2)cc1OC | 58* | 18 | 8 | 3 | 13 | 20 | 26
